Experimental data from PubChem BioAssay.
Values without a mark were called inactive. Calls of active or inactive are those of the source.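 The calls were made as follows, unless noted: active = mean inhibition above 46.68%, the untreated control wells mean plus 3 SD; inactive = the rest.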

Assays:
[1] = molecular target: Nuclear receptor coactivator 3 (Homo sapiens) (UniProt Q9Y6Q9); test: SRC3 coactivator transcriptional activity inhibitors, confirmation, cell-based, luminescence, quadruplicate (AID 588792;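 active = mean inhibition over 43.08%, the solvent-only control mean plus 3 SD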;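 also: 0% = DMSO treated cells and 100% = gossypol at 36 µM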); details: HEK293 GAL4-SRC3 luciferase reporter, at 3.6 µM, active compounds read high
[2] = test system: transactivating tegument protein VP16 (Human herpesvirus 1), Gal4-VP16 luciferase reporter; test: VP16 transactivation inhibitors, counter-screen for SRC3 inhibitor project, cell-based, luminescence, high throughput (AID 588794; in the data active = inhibition above about 30%); details: mammalian cells, VP16-driven luciferase reporter luminescence; at 3.6 µM; active compounds read high
[3] = molecular target: Nuclear receptor coactivator 1 (Homo sapiens) (UniProt Q15788); test: SRC1 coactivator transcriptional activity inhibitors, confirmation, cell-based, luminescence, quadruplicate (AID 588820); details: HEK293 GAL4-SRC1 luciferase reporter, at 3.6 µM, active compounds read high;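 also: 0% = DMSO wells and 100% = gossypol 36 µM treated wells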
[4] = VP16 transactivation inhibitors, counter-screen for SRC1 inhibitor project, cell-based, luminescence, high throughput (AID 588824; in the data active = inhibition above about 25%); details: cell-based VP16 transactivation luciferase luminescence; at 3.6 µM; active compounds read high
[5] = StAR promoter reporter inhibitors, counter-screen for LRH-1 inverse agonist project, cell-based, luminescence, high throughput (AID 651611; in the data active = inhibition above about 28%); details: StAR promoter luciferase reporter counterscreen, at 3.6 µM, active compounds read high
[6] = molecular target: Nuclear receptor subfamily 5 group A member 2 (Homo sapiens) (UniProt O00482); test: LRH-1 (NR5A2) inverse agonists, retest, confirmation, cell-based, luminescence (AID 651613; in the data active = inhibition above about 42%;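 also: HEK293T cells co-transfected with LRH-1 and StAR promoter luciferase reporter; 0% = vehicle wells and 100% = parental cells lacking receptor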); details: cell-based LRH-1 luciferase reporter, inverse agonism; at 3.6 µM; active compounds read high
[7] = molecular target: Steroidogenic factor 1 (Homo sapiens) (UniProt Q13285); test: SF1 (NR5A1) inverse agonists, counter-screen for LRH-1 inverse agonist project, cell-based, luminescence, high throughput (AID 651614; in the data active = inhibition above about 44%;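 also: cells cotransfected with StAR promoter reporter and SF1 expression vector; 0% = vehicle on cells with receptor and 100% = vehicle on cells lacking receptor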); details: cell-based SF1 luciferase reporter, at 3.6 µM, active compounds read high
[8] = VP16 transactivation reporter inhibitors, counter-screen for LRH-1 inverse agonist project, cell-based, luminescence, high throughput (AID 651615; in the data active = inhibition above about 33%); details: Gal4-VP16 luciferase reporter cells, at 3.6 µM, active compounds read high
[9] = test system: transactivating tegument protein VP16 (Human herpesvirus 1); test: VP16 transactivation reporter inhibitors, counter-screen for SRC2 inhibitor project, cell-based, luminescence, single concentration (AID 652007; in the data active = inhibition above about 36%); details: cell-based VP16 transactivation luciferase reporter, at 8.9 µM, active compounds read high
[10] = molecular target: Nuclear receptor coactivator 2 (Homo sapiens) (UniProt Q15596); test: SRC2 coactivator transcriptional activity inhibitors, confirmation, cell-based, luminescence, HEK293, triplicate (AID 652008;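 active = mean inhibition above 46.5%, the solvent-only control mean plus 3 SD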;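 also: 0% = DMSO-treated cells and 100% = Gossypol at 36 µM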); details: HEK293 GAL4-SRC2 luciferase reporter, at 8.9 µM, active compounds read high
Chain of Nuclear receptor coactivator 2 (Homo sapiens) (Q15596 whole entry, looked up, the tested form may be a part): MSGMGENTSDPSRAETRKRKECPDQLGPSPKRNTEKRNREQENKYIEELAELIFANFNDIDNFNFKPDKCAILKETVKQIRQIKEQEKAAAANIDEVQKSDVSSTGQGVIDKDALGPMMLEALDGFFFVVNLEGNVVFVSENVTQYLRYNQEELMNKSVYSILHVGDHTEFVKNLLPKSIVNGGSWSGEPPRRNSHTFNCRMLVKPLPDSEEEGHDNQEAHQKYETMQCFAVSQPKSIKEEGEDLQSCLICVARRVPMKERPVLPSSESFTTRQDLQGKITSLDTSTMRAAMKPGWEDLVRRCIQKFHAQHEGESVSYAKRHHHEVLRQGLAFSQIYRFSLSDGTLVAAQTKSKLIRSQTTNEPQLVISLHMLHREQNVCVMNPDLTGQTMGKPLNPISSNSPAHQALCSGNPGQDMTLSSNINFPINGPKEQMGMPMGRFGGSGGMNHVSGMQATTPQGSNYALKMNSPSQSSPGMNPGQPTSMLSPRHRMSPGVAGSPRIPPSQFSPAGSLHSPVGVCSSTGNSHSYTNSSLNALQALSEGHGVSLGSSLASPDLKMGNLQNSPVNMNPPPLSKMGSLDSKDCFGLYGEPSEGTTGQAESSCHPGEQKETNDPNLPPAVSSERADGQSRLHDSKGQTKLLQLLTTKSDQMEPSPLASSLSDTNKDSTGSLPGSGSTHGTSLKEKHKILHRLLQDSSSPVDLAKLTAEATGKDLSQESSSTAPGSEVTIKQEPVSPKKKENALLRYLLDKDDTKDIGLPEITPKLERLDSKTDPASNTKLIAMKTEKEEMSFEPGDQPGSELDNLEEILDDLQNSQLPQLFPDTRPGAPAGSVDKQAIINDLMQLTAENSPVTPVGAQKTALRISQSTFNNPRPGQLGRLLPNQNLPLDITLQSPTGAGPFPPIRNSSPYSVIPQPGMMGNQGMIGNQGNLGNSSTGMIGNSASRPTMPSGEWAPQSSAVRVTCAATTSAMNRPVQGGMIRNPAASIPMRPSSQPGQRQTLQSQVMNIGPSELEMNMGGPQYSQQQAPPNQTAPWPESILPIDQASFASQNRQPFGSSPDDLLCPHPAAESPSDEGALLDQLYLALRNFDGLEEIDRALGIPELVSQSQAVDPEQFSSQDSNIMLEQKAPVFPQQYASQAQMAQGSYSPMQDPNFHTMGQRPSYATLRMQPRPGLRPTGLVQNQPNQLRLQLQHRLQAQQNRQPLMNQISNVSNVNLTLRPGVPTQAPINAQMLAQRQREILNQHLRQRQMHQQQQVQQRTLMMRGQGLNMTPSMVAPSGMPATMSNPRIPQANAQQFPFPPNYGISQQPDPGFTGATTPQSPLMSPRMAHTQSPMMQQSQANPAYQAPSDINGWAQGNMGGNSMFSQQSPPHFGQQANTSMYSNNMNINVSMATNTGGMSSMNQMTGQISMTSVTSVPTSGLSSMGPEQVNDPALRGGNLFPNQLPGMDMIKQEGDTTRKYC

Chain of Steroidogenic factor 1 (Homo sapiens) (Q13285 whole entry, looked up, the tested form may be a part): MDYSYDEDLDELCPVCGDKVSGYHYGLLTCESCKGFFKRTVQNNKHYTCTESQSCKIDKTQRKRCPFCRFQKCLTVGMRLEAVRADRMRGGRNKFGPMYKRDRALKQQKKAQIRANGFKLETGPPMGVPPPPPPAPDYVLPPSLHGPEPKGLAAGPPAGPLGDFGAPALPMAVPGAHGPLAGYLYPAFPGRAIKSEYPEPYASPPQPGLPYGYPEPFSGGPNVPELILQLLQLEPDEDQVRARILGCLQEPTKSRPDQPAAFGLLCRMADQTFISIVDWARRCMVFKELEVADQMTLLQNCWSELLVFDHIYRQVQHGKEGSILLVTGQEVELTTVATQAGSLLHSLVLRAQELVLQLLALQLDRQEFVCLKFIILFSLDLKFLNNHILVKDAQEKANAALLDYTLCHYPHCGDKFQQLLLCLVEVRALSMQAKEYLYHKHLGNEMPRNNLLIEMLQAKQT
Chain of Nuclear receptor coactivator 1 (Homo sapiens) (Q15788 whole entry, looked up, the tested form may be a part): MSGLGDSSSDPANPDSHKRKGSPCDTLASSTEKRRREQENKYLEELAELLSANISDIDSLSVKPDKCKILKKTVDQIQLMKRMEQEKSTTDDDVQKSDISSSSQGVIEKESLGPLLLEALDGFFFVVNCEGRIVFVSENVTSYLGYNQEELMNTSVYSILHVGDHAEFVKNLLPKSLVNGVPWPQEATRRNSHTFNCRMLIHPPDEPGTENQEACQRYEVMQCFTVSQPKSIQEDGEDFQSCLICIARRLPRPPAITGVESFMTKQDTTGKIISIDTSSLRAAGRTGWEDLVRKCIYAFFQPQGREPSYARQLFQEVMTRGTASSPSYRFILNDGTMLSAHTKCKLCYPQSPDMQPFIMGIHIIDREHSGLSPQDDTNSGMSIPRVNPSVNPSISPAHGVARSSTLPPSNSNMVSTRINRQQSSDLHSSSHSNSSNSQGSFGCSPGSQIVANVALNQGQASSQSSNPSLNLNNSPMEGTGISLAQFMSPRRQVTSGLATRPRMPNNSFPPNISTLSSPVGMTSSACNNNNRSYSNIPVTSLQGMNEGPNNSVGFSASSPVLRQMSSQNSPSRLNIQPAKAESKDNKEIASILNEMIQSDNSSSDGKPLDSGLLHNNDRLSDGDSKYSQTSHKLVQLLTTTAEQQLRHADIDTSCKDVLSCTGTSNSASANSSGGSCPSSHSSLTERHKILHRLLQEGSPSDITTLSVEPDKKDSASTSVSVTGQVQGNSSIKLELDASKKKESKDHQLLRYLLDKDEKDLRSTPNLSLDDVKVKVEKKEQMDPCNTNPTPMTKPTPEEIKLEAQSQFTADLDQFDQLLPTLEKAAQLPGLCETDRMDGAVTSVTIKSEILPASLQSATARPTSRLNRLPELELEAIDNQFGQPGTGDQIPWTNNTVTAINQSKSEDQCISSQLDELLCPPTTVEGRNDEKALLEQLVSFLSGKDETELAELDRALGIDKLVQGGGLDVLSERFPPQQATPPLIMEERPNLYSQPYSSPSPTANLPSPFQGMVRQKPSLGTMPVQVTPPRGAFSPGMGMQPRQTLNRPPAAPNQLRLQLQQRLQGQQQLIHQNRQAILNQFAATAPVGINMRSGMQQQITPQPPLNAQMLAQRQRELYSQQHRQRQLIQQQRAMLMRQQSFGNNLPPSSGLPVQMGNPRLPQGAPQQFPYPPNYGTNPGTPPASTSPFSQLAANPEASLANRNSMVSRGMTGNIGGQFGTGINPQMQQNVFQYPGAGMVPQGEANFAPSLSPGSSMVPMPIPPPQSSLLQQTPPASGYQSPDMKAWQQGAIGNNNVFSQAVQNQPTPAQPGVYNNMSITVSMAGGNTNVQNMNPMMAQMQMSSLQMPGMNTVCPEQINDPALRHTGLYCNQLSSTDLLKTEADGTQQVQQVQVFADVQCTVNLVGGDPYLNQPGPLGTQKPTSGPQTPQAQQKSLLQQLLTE
Chain of Nuclear receptor subfamily 5 group A member 2 (Homo sapiens) (O00482 whole entry, looked up): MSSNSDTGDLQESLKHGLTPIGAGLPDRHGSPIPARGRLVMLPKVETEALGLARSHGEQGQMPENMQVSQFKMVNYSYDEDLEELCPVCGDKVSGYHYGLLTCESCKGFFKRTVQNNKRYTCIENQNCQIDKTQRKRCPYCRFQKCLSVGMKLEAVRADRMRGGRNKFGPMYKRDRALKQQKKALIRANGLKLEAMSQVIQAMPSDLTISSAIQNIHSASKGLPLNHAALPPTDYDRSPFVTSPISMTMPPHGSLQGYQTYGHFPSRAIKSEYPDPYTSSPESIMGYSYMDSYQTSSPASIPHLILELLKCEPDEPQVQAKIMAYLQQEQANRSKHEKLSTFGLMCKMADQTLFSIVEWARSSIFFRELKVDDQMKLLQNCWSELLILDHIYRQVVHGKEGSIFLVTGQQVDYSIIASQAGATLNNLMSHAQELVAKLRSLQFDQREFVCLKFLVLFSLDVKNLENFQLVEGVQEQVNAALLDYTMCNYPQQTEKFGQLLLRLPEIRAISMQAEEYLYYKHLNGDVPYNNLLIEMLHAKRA

Row | Structure (SMILES) | inhibition [1] | inhibition [2] | inhibition [3] | inhibition [4] | inhibition [5] | inhibition [6] | inhibition [7] | inhibition [8] | inhibition [9] | inhibition [10]
1 | O=C(NCc1cccnc1)/C(=C/c1ccc(-c2ccc(Cl)cc2)o1)S(=O)(=O)c1ccccc1 | 76.5% (active) | 62.8% (active) | 48.1% (active) | 47% (active) | 47.5% (active) | 79.5% (active) | 78.1% (active) | 77.2% (active) | 70.2% (active) | 50.4% (active)
2 | OCC1OC(n2ccc3c(NO)ncnc32)C(O)C1O (stereo unspecified) | 93.2% (active) | 88.2% (active) | 48.2% (active) | 87.4% (active) | 93.5% (active) | 108% (active) | 97% (active) | 96% (active) | 53.9% (active) | 51.5% (active)
3 | CC(C)(C)c1ccc(C(=O)O/N=C(\N)c2ccccc2)cc1 | 74.5% (active) | 73.6% (active) | 61.1% (active) | 58.3% (active) | 61.9% (active) | 55% (active) | 64.8% (active) | 51.1% (active) | 76.9% (active) | 87.7% (active)
4 | CC(C)(C)c1ccc(-c2noc(CCC(N)=O)n2)cc1 | 65.2% (active) | 51.9% (active) | 59.7% (active) | 56.7% (active) | 58.9% (active) | 70% (active) | 60.8% (active) | 58.4% (active) | 83.6% (active) | 94.2% (active)
5 | COC1=CC(=O)c2nc(Cl)ccc2C1=O | 67.8% (active) | 55.1% (active) | -9.24% | 60.7% (active) | 56.2% (active) | 65.1% (active) | 70% (active) | 72.2% (active) | 24.5% | 89.5% (active)
6 | CC(C)c1ccc(-c2nc3ccccc3s2)cc1 | 80.1% (active) | 73.8% (active) | 56% (active) | 53.8% (active) | 78.9% (active) | 42.9% (active) | 74.5% (active) | 51.7% (active) | 64.7% (active) | 86.8% (active)
7 | CC(=O)OC[C@]12CC[C@H]3[C@@](C)(CC[C@H]4C(C)(C)CCC[C@]34C)[C@@H]1CC(C1=CC(=O)OC1O)O2 (stereo partly specified) | 93.2% (active) | 90% (active) | -93.3% | 90.8% (active) | 92.7% (active) | 110% (active) | 97.1% (active) | 95% (active) | 96% (active) | 93.4% (active)
8 | O=[N+]([O-])c1nn(-c2ccc3c(c2)OCCO3)n(O)c1=Nc1ccccc1 | 81% (active) | -12.3% | 70.5% (active) | 16.2% | 68.9% (active) | 44.6% (active) | 66.5% (active) | 33.9% (active) | 35.2% | 91.4% (active)
9 | CC(C)CCCCCCCCCCCCC(=O)NCC(=O)NC1C(C)OC(Nc2ncnc3nc[nH]c23)C(O)C1O (stereo unspecified) | 98.9% (active) | 98.8% (active) | 96.6% (active) | 98.8% (active) | 94.7% (active) | 111% (active) | 97.7% (active) | 95.8% (active) | 76.9% (active) | 72.2% (active)
10 | COc1cccc2c1C(=O)c1c(O)c3c(c(O)c1C2=O)CC(O)(C(=O)CO)CC3OC1CC(N(C)C)C(O)C(C)O1 (stereo unspecified) | 96.6% (active) | 97% (active) | 85.8% (active) | 96.7% (active) | 85.1% (active) | 107% (active) | 96% (active) | 96.5% (active) | 36.9% (active) | 57.6% (active)
11 | c1csc(CNc2ccc3c(c2)OCCO3)c1 | 23.3% | -33.9% | -25.5% | -34.9% | -19.7% | -77.1% | -20.9% | -49.8% | 60.7% (active) | 47.1% (active)
12 | O=C(/C=C/Nc1ccccc1Br)c1ccccn1 | 48.5% (active) | 32.8% (active) | 10.4% | 33.1% (active) | 58.2% (active) | 42.5% (active) | 62.7% (active) | 36.1% (active) | 64.9% (active) | 82.7% (active)
13 | CC(=O)NC(c1ccc(C(C)C)cc1)c1ccc2cccnc2c1O (stereo unspecified) | 74.3% (active) | 58.4% (active) | 65.9% (active) | 60.9% (active) | 89.1% (active) | 105% (active) | 86.2% (active) | 75% (active) | -23.1% | 26.8%
14 | Cc1cc(C(=O)COC(=O)c2ccccc2Br)c(C)n1CC1CCCO1 (stereo unspecified) | 77.5% (active) | 71.7% (active) | 60.3% (active) | 51.9% (active) | 57.3% (active) | 20.4% | 51% (active) | 48.6% (active) | 66.2% (active) | 90.6% (active)
15 | O=c1ccc2ccccc2c2ccccc12 | 73.2% (active) | 70.8% (active) | 58.7% (active) | 70% (active) | 76.7% (active) | 93.6% (active) | 90.3% (active) | 88.1% (active) | 68.3% (active) | 84.5% (active)
16 | COCC(=O)OC1CCn2c1nc1c2C(=O)C(C)=C(NC(C)=O)C1=O (stereo unspecified) | 91.9% (active) | 86.7% (active) | 75.1% (active) | 85.7% (active) | 80.1% (active) | 99.7% (active) | 86.6% (active) | 90.8% (active) | 57.3% (active) | 73.5% (active)

Row | Structure (SMILES) | inhibition [1] | inhibition [2] | inhibition [3] | inhibition [4] | inhibition [5] | inhibition [6] | inhibition [7] | inhibition [8] | inhibition [9] | inhibition [10]
17 | C=C1C(=O)OC2CC1C(OC(C)=O)CC(C)=CCCC(C)=CCCC2(C)O (stereo unspecified) | 0.28% | 39.9% (active) | 23.6% | 34.9% (active) | 39.1% (active) | 25.2% | 25% | 56% (active) | 26.4% | 38.7%
18 | O=C(NCCc1ccccc1)c1ccc2c(c1)OCCCO2 | 68.3% (active) | 67.7% (active) | 31.9% | 53.5% (active) | 75.5% (active) | 62.5% (active) | 78.5% (active) | 66.5% (active) | 78.8% (active) | 87.7% (active)
19 | O=c1cnnc(N/N=C/c2ccccn2)[nH]1 | 81.9% (active) | 68.9% (active) | 76% (active) | 54.8% (active) | 87.7% (active) | 103% (active) | 83.3% (active) | 65.3% (active) | -24.3% | 26.5%
20 | CCN1/C(=C/c2sc(-c3ccccc3C)c[n+]2C)Sc2ccccc21 | 76.8% (active) | 86% (active) | 61.9% (active) | 82.8% (active) | 74.7% (active) | 105% (active) | 94.7% (active) | 89.2% (active) | 44.1% (active) | 34.1%
21 | Cc1nn(-c2nc3ccccc3[nH]2)c(=O)c2ccccc12 | 72.3% (active) | 65% (active) | 47.4% (active) | 68.3% (active) | 69.2% (active) | 63.9% (active) | 78.8% (active) | 59.3% (active) | 82.9% (active) | 89.3% (active)
22 | CCOc1c(Br)cc(CNc2ccc3c(c2)OCCO3)cc1OC | 14.5% | 8.55% | -25.8% | 9.33% | 3.55% | 3.36% | 19.9% | 26.2% | -28.8% | 21.9%
23 | COc1cccc2c1C(=O)c1c(O)c3c(c(O)c1C2=O)CC(O)(C(C)=O)CC3OC1CC(N(C)C)C(O)C(C)O1 (stereo unspecified) | 94.2% (active) | 95.8% (active) | 73.9% (active) | 95.3% (active) | 80% (active) | 104% (active) | 94.5% (active) | 96.3% (active) | 29.4% | 45.5%
24 | CC1CC(C)C(=NNC(N)=O)C(C(O)CC2CCC(=O)NC2=O)C1 (stereo unspecified) | 9.15% | 11.3% | 33.6% | 7.8% | 63.1% (active) | 76.7% (active) | 75.8% (active) | 30% | 8% | -0.31%
25 | CC(C)(C)OC(=O)NCCCCCc1cn([C@@H](CO)C(=O)NCCCCCCCCCCC(=O)N2CCN(C(=O)OC(C)(C)C)CC2)nn1 | 23.4% | 66.8% (active) | 0.34% | 71.4% (active) | 59.5% (active) | 69.4% (active) | 69.9% (active) | 80.6% (active) | 55% (active) | 48.7% (active)
26 | CCn1c(Oc2ccc(F)cc2)nc2c1c(=O)n(C)c(=O)n2C | 33.6% | 29.8% (active) | 39.9% | 23.5% | – | – | – | – | 2.83% | 30.9%
27 | O=S(=O)(Nc1cc(Sc2ncn[nH]2)c(O)c2ccccc12)c1ccccc1 | 12.9% | 13.9% | -20.2% | 4.9% | – | – | – | – | 16.2% | 12.2%
28 | CCc1ccc(/C=C2\SC(=S)N(CCCC(=O)NCCCN3CCOCC3)C2=O)cc1 | 42.4% | 21.1% | 35.1% | 8.83% | – | – | – | – | 82.6% (active) | 93.6% (active)
29 | CC(=O)OC1CC2C(C)(C)C(=O)C=CC2(C)C2CCC3(C)C(c4ccoc4)OC(=O)C4OC43C12C (stereo unspecified) | 49.5% (active) | 41.8% (active) | 25.9% | 56.1% (active) | – | – | – | – | 43.9% (active) | 6.63%
30 | Cc1ccc2occ(/C=N/NC(=O)[C@@H](N)Cc3ccccc3)c(=O)c2c1 | 37.9% | 17% | 15.7% | 23.3% | – | – | – | – | 4.17% | 44.1%
31 | COc1cc([C@@H]2c3cc4c(cc3[C@@H](O[C@@H]3O[C@@H]5CO[C@@H](C)O[C@H]5[C@H](O)[C@H]3O)[C@H]3COC(=O)[C@H]23)OCO4)cc(OC)c1O | 64.4% (active) | 8.66% | 62.5% (active) | 6.22% | – | 69.3% (active) | 44.6% (active) | – | – | –
